# Source: PubChem BioAssay
# The full list was thinned out, with hits kept by preference.
# Vaccinia pol inh – blocks vaccinia virus processive DNA synthesis; in vitro processive DNA synthesis, absorbance read-out; active compounds read low; normalized absorbance, % (test concentration not listed); 46,000 compounds, 0.94% hits; in the data active = normalized absorbance mostly below about 85%, no sharp cut-off; inactive = mostly above about 86%
# Starred values were filed as active, the others as inactive.
SMILES,Vaccinia pol inh
Fc1ccc2[nH]cc(CCCN3CCN(c4nc5cc(Cl)ccc5s4)CC3)c2c1,100
COc1ccc(C2=NS(=O)(=O)N(C)C(C(=O)N3CCC(C(N)=O)CC3)=C2)cc1,70*
Cc1ccc(-c2ccc(N)cc2)cc1,93
NCCCc1nc2cc3sc(CCCN)nc3cc2s1,60*
Cn1cc(C(=O)NCCCN2CCCC2)c2c3ccccc3n(C)c2c1=O,81
COc1ccc2c3c([nH]c2c1)C(C)=NCC3,100
CC1(C)NC(=O)N(c2ccccc2)N1,98
CCCNC(=O)c1ccc2ccccc2c1,106
CCOC(=O)N1CCN(S(=O)(=O)c2ccccc2)CC1,100
COC(=O)c1cc(-c2ccccc2)sc1NC(=O)C1CCCO1 (stereo not given),92
O=c1[nH][nH]c(=O)n1CCCc1cc2cccc3ccc4cccc1c4c32,63*
CCc1ccc(CNC(=O)c2ccc(Sc3ccc(C)cc3)c(NC(C)=O)c2)cc1,107
CCOC(=O)N1CCN(C(=O)CN(Cc2cccc(C)c2)S(=O)(=O)c2ccc(Cl)cc2)CC1,100
CCCCCCCCCCCCCCCC[n+]1ccccc1,17*
CCCn1c2ccccc2c2nnc(SC(CC)C(=O)Nc3nc(C)c(C(=O)OCC)s3)nc21 (stereo not given),92
O=C(/C=C/c1ccc(Br)o1)Nc1ccc(F)cc1F,98
Cc1c(Cl)cccc1NC(=S)N1CCCN(c2nc3ccc(Cl)cc3s2)CC1,99
N/C(=N\c1nc(=O)c2ccccc2s1)NC(=O)c1ccc(Cl)c(Cl)c1,100
O=c1cc(-c2ccccc2)oc2cc(O)cc(O)c12,100
O=C(c1cnoc1)c1cc(Cl)cc(Cl)c1O,94
CCNc1cc(N(C)C)c2noc3c2c1C(=O)c1ccccc1-3,72
CCCCN1CN=C(Nc2nc(C)c3ccccc3n2)NC1,96
